Among the data in ChEMBL document CHEMBL3433997, “St. Jude Leishmania screening dataset” (2016) are inhibition values, retold here.

Common to all, as to assay type: functional
The target in experiment [1] is Solute carrier family 2, facilitated glucose transporter member 1 (Homo sapiens) (UniProt P11166). As to the kind of experiment: ST_JUDE_LEISH: Cytotoxicity at 2uM final concentration against transgenic Leishmania Mexicana promastigotes LmGLUT1 that are glucose transport deficient and complemented with the human glucose transporter GLUT1. Activity is measured by DNA content using SYBR green in vitro.

The target of experiment [2] is Hexose transporter 1 (Plasmodium falciparum) (UniProt O97467). As to the kind of experiment: ST_JUDE_LEISH: Cytotoxicity at 2uM final concentration against transgenic Leishmania Mexicana promastigotes LmPfHT that are glucose transport deficient and complemented with the Plasmodium falciparum hexose transporter. Activity is measured by DNA content using SYBR green in vitro.

In experiment [3] the target is Glucose transporter (Leishmania mexicana) (UniProt O61059). As to the kind of experiment: ST_JUDE_LEISH: Cytotoxicity at 2uM final concentration against transgenic Leishmania Mexicana promastigotes LmGT2 that are glucose transport deficient and complemented with the L. Mexicana glucose transporter 2. Activity is measured by DNA content using SYBR green in vitro.

Sequence of Solute carrier family 2, facilitated glucose transporter member 1 (Homo sapiens) (P11166 whole entry): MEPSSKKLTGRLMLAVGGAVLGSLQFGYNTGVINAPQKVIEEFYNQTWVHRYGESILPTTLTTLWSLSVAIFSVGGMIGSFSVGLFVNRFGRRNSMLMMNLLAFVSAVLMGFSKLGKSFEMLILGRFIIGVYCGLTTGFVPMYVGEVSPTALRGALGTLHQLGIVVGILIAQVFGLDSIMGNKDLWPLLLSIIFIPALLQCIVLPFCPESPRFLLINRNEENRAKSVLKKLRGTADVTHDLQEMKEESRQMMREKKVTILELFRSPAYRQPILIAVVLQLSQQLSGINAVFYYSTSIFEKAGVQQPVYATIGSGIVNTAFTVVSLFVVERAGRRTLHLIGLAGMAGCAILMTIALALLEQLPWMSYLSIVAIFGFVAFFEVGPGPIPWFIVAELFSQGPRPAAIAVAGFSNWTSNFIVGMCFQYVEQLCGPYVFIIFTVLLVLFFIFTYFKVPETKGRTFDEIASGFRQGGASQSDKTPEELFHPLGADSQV

For the molecule `Cc1cc(=O)c(-c2ccc(OCCSc3ccc(C(F)(F)F)cn3)cc2)c(C)[nH]1`, the inhibition – broadly, the relative decrease from the control value, in per cent – in experiment [1] is 2.89%; in experiment [2] it was 5.13%; in experiment [3], 2.2%.

As to `Cc1ccc(Nc2ccnc3ccc(C(F)(F)F)cc23)cc1O`, the inhibition in experiment [1] stood at 4.92%; in experiment [2], 3.33%; in experiment [3], 2.31%.

In the case of `CCC(CC)N1C(=O)C(c2ccccc2)(c2ccccc2)N=C1N`, the figures for the inhibition in experiment [1], in experiment [2] and in experiment [3] were 1.48%, 3.51% and 1.61%, respectively.

For `CCCN(CCCN(CCCN(CCC)C(C)C)c1cc(C)nc(Nc2ccc(Cl)cc2)n1)C(C)C`, the inhibition in experiment [1] was determined as 9.21%; in experiment [2] it was 7.26%; in experiment [3], 6.27%.

For the molecule `CN(CCCNCc1cccc2ccccc12)CCCNCc1cccc2ccccc12`, the inhibition came out at 1.31% in experiment [1], 0.53% in experiment [2] and 1.98% in experiment [3].

Consider `NCCCNc1ccc(-c2ccc(NC(=O)Nc3cc(C(F)(F)F)ccc3F)cc2)cn1`, for which the values for the inhibition in experiment [1], in experiment [2] and in experiment [3] were 2.29%, 2.81% and 1.11%, respectively.

For `CC(=O)CSC(C=Cc1ccc(N(C)C)cc1)=Nc1ccccc1`, the inhibition in experiment [1] stood at 85.4%; in experiment [2], 83.3%; in experiment [3] it was 63.3%.

In the case of `O=C(NCCCCN1CCC(c2ccc3c(c2OCC2COCO2)CCCC3)CC1)c1ccc(-c2ccc(C(F)(F)F)cc2)cc1` (stereo not given), the inhibition was -0.33% in experiment [1], 1.19% in experiment [2] and 1.97% in experiment [3].

Consider `CCOc1ccc(OCCCON2C(=N)N=C(N)NC2(C)C)cc1`, for which the values for the inhibition in experiment [1], in experiment [2] and in experiment [3] were 1.93%, 0.06% and 0.05%, respectively.

As for `CCCCCCNCc1c(O)ccc2c(CNCCCCCC)c(O)ccc12`, the inhibition in experiment [1] was -0.62%; in experiment [2], -0.78%; in experiment [3], 0.36%.

Regarding `CC1CCN(CC[C@H]2CCCN2S(=O)(=O)c2cccc(NC(=O)c3ccc(-c4ccc(Cl)cc4)o3)c2)CC1`, the inhibition in experiment [1] was -0.33%; in experiment [2], 1.69%; in experiment [3], -0.14%.

As to `Cc1cc(NCCc2cccc(F)c2)nc(NC(=N)Nc2cccc(C(F)(F)F)c2)n1`, the inhibition in experiment [1] came to 3.82%; in experiment [2], 2.87%; in experiment [3] it was 2.41%.

On to `O=C(Nc1ccc(-c2nc3ccccc3[nH]2)cc1)c1ccc(S(=O)(=O)N2CCc3ccccc32)cc1`, for which the inhibition in experiment [1] was 2.92%; in experiment [2], 0.13%; in experiment [3], 3.39%.

For the molecule `CC(C)C[C@@H](C(=O)N[C@H](C(=O)Nc1nccs1)C(C)(C)C)[C@H](CCC(F)(F)F)N(O)C=O`, the results for the inhibition in experiment [1], in experiment [2] and in experiment [3] were 4.27%, 6.41% and 4.07%, respectively.

Take `COc1cccc(NC(=O)Nc2ccc(C)c(-c3ccc(C(=O)Nc4ccncc4)cc3)c2)c1`: the inhibition in experiment [1] was -1.55%; in experiment [2], -1.72%; in experiment [3], -0.17%.

On to `Oc1ccc(CCNc2nc(NCc3cccc(OCc4cccc(F)c4)c3)nc(N3CCNCC3)n2)cc1`, for which the inhibition in experiment [1] is -1.28%; in experiment [2], 0.71%; in experiment [3], 1.08%.

Turning to `Cc1cc(N[C@@H](CC(C)C)C(=O)NCCOc2ccccc2)nc(NCCc2ccc(F)cc2)n1`, the inhibition in experiment [1] was 2.19%; in experiment [2], 2.57%; in experiment [3] it was -0.16%.

On to `COc1ccc(NC(=O)Nc2ccc(-c3ccccc3)cc2Cl)cc1N1CCN(C)CC1`, for which the inhibition in experiment [1] was determined as 12%; in experiment [2], 11.8%; in experiment [3], 3.58%.

On to `Clc1nc(Cl)c2c(ccn2Cc2ccccc2)n1`, for which the inhibition in experiment [1] came out at 1.47%; in experiment [2] it was 0.9%; in experiment [3] it was 2.54%.

Consider `N#Cc1ccc(CN2CCCN(c3ccc(NC(=O)c4ccc(F)cc4)cc3)CC2)cc1`, for which the values for the inhibition in experiment [1], in experiment [2] and in experiment [3] were 2.88%, 3.32% and 0.81%, respectively.

`COCCN(C)c1ccc(C(=O)Nc2ccccc2)cc1NS(=O)(=O)Cc1ccccc1`: the inhibition stood at 10.2% in experiment [1], 8.35% in experiment [2] and 3.54% in experiment [3].

With `O=C(Cn1c(CCc2cccc(F)c2F)nc(=O)c2ccccc21)N(Cc1ccc(-c2ccc(C(F)(F)F)cc2)cc1)C1CCN(C2CCSCC2)CC1`, the inhibition in experiment [1] is 1.28%; in experiment [2], -2.32%; in experiment [3] it was 3.92%.

Turning to `CO/C(=C\C=C\c1cc2cc(Cl)c(Cl)cc2[nH]1)C(=O)NCCCN1CCN(c2cccc(OCC(=O)Nc3cccc(C(=O)c4ccccc4)c3)c2)CC1`, the inhibition in experiment [1] was determined as 4.84%; in experiment [2] it was 2.82%; in experiment [3], 2.69%.

In the case of `N#Cc1ccc(N/C(=N\c2cccc(Cl)c2Cl)NC2Cc3ccccc3C2)c(O)c1`, the inhibition was determined as 2.33% in experiment [1], 2.84% in experiment [2] and 3.97% in experiment [3].

With `Nc1nc(N)c2cc(CNc3ccc(Cl)c(Cl)c3)ccc2n1`, the inhibition in experiment [1] was 8.27%; in experiment [2], 6.41%; in experiment [3] it was -0.28%.

Take `COc1ccc(S(=O)(=O)N2CCOCC2)cc1NC(=O)c1cc2ccccc2o1`: the values for the inhibition in experiment [1], in experiment [2] and in experiment [3] were 2.09%, 3.19% and 1.69%, respectively.

For the molecule `CC(C)COc1ccc(Cl)cc1Nc1nc(-c2nc3ccccc3[nH]2)cs1`, the inhibition in experiment [1] is 2.76%; in experiment [2] it was 1.35%; in experiment [3], 1.01%.

For `CN1CCC(Oc2ccc(CN3CC[C@H](NC(=O)c4cc(F)cc(F)c4)C3)c3ccccc23)C1` (stereo not given in full), the inhibition in experiment [1] came to 7.53%; in experiment [2] it was 1.81%; in experiment [3], 3.76%.

Take `CC(C)(C)NCCN(Cc1ccc(-c2ccc(C(F)(F)F)cc2)cc1)C(=O)Cn1c(CCc2cccc(F)c2F)nc(=O)c2ccccc21`: the inhibition is 3% in experiment [1], 5% in experiment [2] and 1.15% in experiment [3].

As for `COc1ccc(CN(C)CCCOc2ccc(NC(=O)C=Cc3ccc(C(C)(C)C)cc3)cc2)cc1OC`, the results for the inhibition in experiment [1], in experiment [2] and in experiment [3] were 13.9%, 9.61% and 9.75%, respectively.

On to `CCCC(C)Nc1nc(C)cc(NCCC(=O)Nc2ccccc2)n1` (stereo not given), for which the inhibition was found to be 6.84% in experiment [1], 8.38% in experiment [2] and 2.55% in experiment [3].

As to `FC(F)(F)c1cccc(N=C(S)NN=Cc2ccccn2)c1`, the inhibition in experiment [1] is -0.57%; in experiment [2], 4.7%; in experiment [3], 1.52%.

Turning to `O=C(/C=C/c1ccc(Cl)c(Cl)c1)NCCCCCN1CCC(c2n[nH]c(-c3ccccc3)c2Br)CC1`, the inhibition is 1.29% in experiment [1], -2.38% in experiment [2] and 0.22% in experiment [3].

For `N#Cc1ccc(-c2ccc3nc(N4CCCN(C5CCC5)CC4)ccc3c2)cc1`, the inhibition in experiment [1] was determined as 6.14%; in experiment [2] it was 7%; in experiment [3] it was 6.34%.

In the case of `COc1cccc(NC(=O)NCCNc2ccnc(Nc3ccc(F)cc3)n2)c1`, the inhibition in experiment [1] amounted to 4.09%; in experiment [2] it was 5.04%; in experiment [3] it was 0.9%.
